# Where a name gives a salt, the structure may show the parent alone.
# Key:
# Details in all cases: treatment time: 24 h
# WPMY1-ACTB-RAB5A [1] = experiment: lowest phenotypically active concentration; higher = less potent
# Method in brief: (§1)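 Four wells per concentration (0.3, 1, 3 or 9 µM) were treated for 24 h in each of fifteen gene-edited reporter lines from A549, HepG2 and WPMY1 cells, then imaged live. After normalising live-cell features to solvent control wells, deviation was defined as ≥3 of 4 wells lying past the 95th percentile of control Euclidean distances. Reproducibility was defined as a median replicate Pearson correlation above the 95th percentile of non-replicates. Both had to hold for phenotypic activity.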
# WPMY1-CANX-COX4 [2] = experiment: as above
# Method in brief: as §1
# WPMY1-GM130-SQSTM1 [3] = experiment: as above
# Method in brief: as §1
# WPMY1-TUBA1B-RELA [4] = experiment: as above
# Method in brief: as §1
# A549-ACTB-RAB5A = experiment: phenotypically active (imaging signature differs from DMSO and reproducible) at any of 0.3-9 uM (binary (1 = active, 0 = inactive)); higher = active
# Method in brief: as §1
# A549-CANX-COX4 = experiment: as above
# Method in brief: as §1
# A549-GM130-SQSTM1 = experiment: as above
# Method in brief: as §1
# A549-TP53BP1-CLTA = experiment: as above
# Method in brief: as §1
# A549-TUBA1B-RELA = experiment: as above
# Method in brief: as §1
# HepG2-ACTB-RAB5A = experiment: as above
# Method in brief: as §1
# HepG2-CANX-COX4 = experiment: as above
# Method in brief: as §1
# HepG2-GM130-SQSTM1 = experiment: as above
# Method in brief: as §1
# HepG2-TP53BP1-CLTA = experiment: as above
# Method in brief: as §1
# HepG2-TUBA1B-RELA = experiment: as above
# Method in brief: as §1
# WPMY1-ACTB-RAB5A [5] = experiment: as above
# Method in brief: as §1
# WPMY1-CANX-COX4 [6] = experiment: as above
# Method in brief: as §1
# WPMY1-GM130-SQSTM1 [7] = experiment: as above
# Method in brief: as §1
# WPMY1-TP53BP1-CLTA [8] = experiment: as above
# Method in brief: as §1
# WPMY1-TUBA1B-RELA [9] = experiment: as above
# Method in brief: as §1
# WPMY1-TP53BP1-CLTA [10] = experiment: lowest phenotypically active concentration; higher = less potent
# Method in brief: as §1
SMILES,lowest phenotypically active concentration (WPMY1-ACTB-RAB5A [1]) [µM],lowest phenotypically active concentration (WPMY1-CANX-COX4 [2]) [µM],lowest phenotypically active concentration (WPMY1-GM130-SQSTM1 [3]) [µM],lowest phenotypically active concentration (WPMY1-TUBA1B-RELA [4]) [µM],phenotypically active (A549-ACTB-RAB5A),phenotypically active (A549-CANX-COX4),phenotypically active (A549-GM130-SQSTM1),phenotypically active (A549-TP53BP1-CLTA),phenotypically active (A549-TUBA1B-RELA),phenotypically active (HepG2-ACTB-RAB5A),phenotypically active (HepG2-CANX-COX4),phenotypically active (HepG2-GM130-SQSTM1),phenotypically active (HepG2-TP53BP1-CLTA),phenotypically active (HepG2-TUBA1B-RELA),phenotypically active (WPMY1-ACTB-RAB5A [5]),phenotypically active (WPMY1-CANX-COX4 [6]),phenotypically active (WPMY1-GM130-SQSTM1 [7]),phenotypically active (WPMY1-TP53BP1-CLTA [8]),phenotypically active (WPMY1-TUBA1B-RELA [9]),lowest phenotypically active concentration (WPMY1-TP53BP1-CLTA [10]) [µM]
NCCCCNS(=O)(=O)c1ccc2c(Cl)cccc2c1 [W-13 hydrochloride],9,9,9,9,0 (inactive),0 (inactive),0 (inactive),0 (inactive),0 (inactive),0 (inactive),0 (inactive),0 (inactive),0 (inactive),0 (inactive),1 (active),1 (active),1 (active),0 (inactive),1 (active),
CNCC(O)c1ccc(OC(=O)C(C)(C)C)c(OC(=O)C(C)(C)C)c1 (configuration not stated) [dipivefrine],,,9,,0 (inactive),0 (inactive),0 (inactive),0 (inactive),0 (inactive),0 (inactive),0 (inactive),0 (inactive),0 (inactive),0 (inactive),0 (inactive),0 (inactive),1 (active),0 (inactive),0 (inactive),
O=C(Nc1ccccc1)N1CCC(Cc2cnc3ccccc3c2)CC1,,,,,0 (inactive),0 (inactive),0 (inactive),0 (inactive),0 (inactive),0 (inactive),0 (inactive),0 (inactive),1 (active),1 (active),0 (inactive),0 (inactive),0 (inactive),0 (inactive),0 (inactive),
CCN1C(=O)NC(c2ccccc2)C1=O (configuration not stated) [ethotoin],3,3,,,0 (inactive),0 (inactive),0 (inactive),0 (inactive),0 (inactive),0 (inactive),0 (inactive),0 (inactive),0 (inactive),0 (inactive),1 (active),1 (active),0 (inactive),0 (inactive),0 (inactive),
CN/C(=C/[N+](=O)[O-])NCCSCc1csc(CN(C)C)n1 [nizatidine],,,,,0 (inactive),0 (inactive),0 (inactive),0 (inactive),0 (inactive),0 (inactive),0 (inactive),0 (inactive),1 (active),0 (inactive),0 (inactive),0 (inactive),0 (inactive),0 (inactive),0 (inactive),
O=c1cc(-c2ccc(O)cc2)oc2cc(O)cc(O)c12 [Apigenin],,,9,9,0 (inactive),0 (inactive),0 (inactive),0 (inactive),0 (inactive),0 (inactive),0 (inactive),1 (active),1 (active),1 (active),0 (inactive),0 (inactive),1 (active),1 (active),1 (active),3
NS(=O)(=O)C#Cc1ccccc1 [pifithrin-mu],,,9,9,0 (inactive),0 (inactive),0 (inactive),0 (inactive),0 (inactive),0 (inactive),0 (inactive),1 (active),0 (inactive),0 (inactive),0 (inactive),0 (inactive),1 (active),0 (inactive),1 (active),
CCCCCCCN(CC)CCCC(O)c1ccc(NS(C)(=O)=O)cc1 (configuration not stated) [ibutilide],,,3,,0 (inactive),0 (inactive),0 (inactive),0 (inactive),0 (inactive),0 (inactive),0 (inactive),0 (inactive),0 (inactive),0 (inactive),0 (inactive),0 (inactive),1 (active),0 (inactive),0 (inactive),
CCOC(=O)c1ccc(N2NC(=O)/C(=C/c3ccc([N+](=O)[O-])o3)C2=O)cc1,,9,9,,0 (inactive),0 (inactive),0 (inactive),0 (inactive),0 (inactive),0 (inactive),0 (inactive),0 (inactive),0 (inactive),0 (inactive),0 (inactive),1 (active),1 (active),0 (inactive),0 (inactive),
CNC(=O)c1ccc(C)c(-n2c(C)cc(OCc3ccc(F)cc3F)c(Br)c2=O)c1,1,,,,0 (inactive),0 (inactive),0 (inactive),0 (inactive),0 (inactive),0 (inactive),0 (inactive),0 (inactive),0 (inactive),0 (inactive),1 (active),0 (inactive),0 (inactive),0 (inactive),0 (inactive),
COc1ccnc(CS(=O)c2nc3cc(OC(F)F)ccc3[nH]2)c1OC (configuration not stated) [pantoprazole],≤ 0.3,,,,0 (inactive),0 (inactive),0 (inactive),0 (inactive),0 (inactive),0 (inactive),0 (inactive),0 (inactive),0 (inactive),0 (inactive),1 (active),0 (inactive),0 (inactive),0 (inactive),0 (inactive),

# Source: the supplement of paper PMC7411054
